Screening results deposited in PubChem BioAssay by several laboratories.
TLR4-MyD88 BLA: inhibitors of human TLR4-MyD88 binding; inhibition, % at 8.4 µM; HeLa CL3-4 TLR4/MyD88 BLA complementation, FRET ratio; 200,000 compounds, 0.18% hits; O00206+Q99836; in the data active = inhibition above about 25%
Target sequence (O00206 whole entry, looked up): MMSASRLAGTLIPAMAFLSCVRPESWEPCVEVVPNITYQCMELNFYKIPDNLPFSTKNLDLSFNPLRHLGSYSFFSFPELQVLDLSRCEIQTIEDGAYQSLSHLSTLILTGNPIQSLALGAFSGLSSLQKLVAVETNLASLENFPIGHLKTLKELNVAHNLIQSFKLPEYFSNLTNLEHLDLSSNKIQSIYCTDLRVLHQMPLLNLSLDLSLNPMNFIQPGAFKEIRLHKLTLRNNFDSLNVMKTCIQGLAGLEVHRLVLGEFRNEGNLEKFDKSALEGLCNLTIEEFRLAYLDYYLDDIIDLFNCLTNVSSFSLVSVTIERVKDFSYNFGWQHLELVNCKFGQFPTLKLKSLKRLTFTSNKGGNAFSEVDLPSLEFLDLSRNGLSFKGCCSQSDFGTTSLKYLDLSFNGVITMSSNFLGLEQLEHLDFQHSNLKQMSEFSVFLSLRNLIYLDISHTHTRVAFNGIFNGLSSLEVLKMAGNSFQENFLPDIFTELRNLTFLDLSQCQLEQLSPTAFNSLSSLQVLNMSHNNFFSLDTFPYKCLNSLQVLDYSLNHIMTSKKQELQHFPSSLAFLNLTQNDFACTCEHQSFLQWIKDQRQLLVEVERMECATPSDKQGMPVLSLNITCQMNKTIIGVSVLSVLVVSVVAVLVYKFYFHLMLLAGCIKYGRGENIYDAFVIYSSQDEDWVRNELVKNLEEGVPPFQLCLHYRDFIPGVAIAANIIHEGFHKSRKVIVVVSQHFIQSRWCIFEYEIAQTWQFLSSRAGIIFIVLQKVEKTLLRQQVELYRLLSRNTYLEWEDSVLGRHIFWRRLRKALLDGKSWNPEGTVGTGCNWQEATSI
Target sequence (Q99836 whole entry, looked up): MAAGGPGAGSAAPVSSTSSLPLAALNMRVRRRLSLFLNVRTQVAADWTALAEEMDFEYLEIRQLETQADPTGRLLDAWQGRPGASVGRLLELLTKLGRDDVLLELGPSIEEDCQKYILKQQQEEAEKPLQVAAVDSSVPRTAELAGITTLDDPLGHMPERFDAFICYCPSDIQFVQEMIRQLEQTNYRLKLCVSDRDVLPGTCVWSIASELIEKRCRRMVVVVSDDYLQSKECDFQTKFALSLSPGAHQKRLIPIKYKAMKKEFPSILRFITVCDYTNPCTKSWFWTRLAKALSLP
CRFBP-R2 block: CRF-BP/CRF-R2 complex antagonism; HEK293 CRF-R2/CRF-BP, CRF-induced calcium fluorescence; inhibition, % at 11.8 µM; 350,000 compounds, 0.59% hits; AID 588475;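 active = inhibition of the ligand-induced calcium signal above about 50% at the single tested concentration, limit read from the data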
TLR9-MyD88 block: TLR9-MyD88 interaction inhibition | Q9NR96+Q99836 | CHO BLA complementation TLR9-MyD88, CCF4 FRET ratio | inhibition, % at 4.98 µM | 340,000 compounds, 0.21% hits | AID 504734;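 active = inhibition above the mean over all tested compounds plus 3 SD, cut at about 21% in these data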
ABHD5 PLIN5 PPI: blocks binding of human ABHD5 to perilipin-5; inhibition, % at 4 µM; 360,000 compounds, 0.78% hits; Q00G26+Q8WTS1; Split G. princeps luciferase complementation, luminescence, 4 h;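 active = inhibition above the mean inhibition across every tested compound plus 3 SD, cut at about 22% in these data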
HTR2A ag: activates the mouse 5-HT2A serotonin receptor | P35363 | CHO-K1 mHTR2A beta-arrestin complementation, luminescence; percent of 30 µM serotonin response | activation, % at 7.6 µM | 360,000 compounds, 0.66% hits;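 active = activation above a run cutoff, the mean activation of all tested compounds plus 3 SD, cut at about 14% in these data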
NOD2 RIPK2 PPI: inhibitors of human NOD2-RIPK2 interaction | O43353 | CHO BLA complementation NOD2-RIPK2, CCF4 ratio | inhibition, % at 4.98 µM | 360,000 compounds, 0.38% hits | AID 624267; in the data active = inhibition above about 21%
ABHD5 PLIN5 conf: confirmation of human ABHD5-PLIN5 interaction inhibitors; shares compounds with ABHD5 PLIN5 PPI; biochemical ABHD5-PLIN5 interaction, luminescence; inhibition, % at 4 µM; 2,200 compounds, 67% hits; AID 651612; in the data active = inhibition above about 23%
HNF4 split-luc: counter-screen for ABHD5-PLIN5 inhibitors: HNF4 split-luciferase. 2,200 compounds, 77% hits. shares compounds with ABHD5 PLIN5 PPI. inhibition, % at 4 µM. HNF4 dimerization, luminescence, biochemical;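 active = mean inhibition across replicate wells exceeding the computed hit threshold, cut at about 13% in these data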;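 note: light from luciferase halves that rejoin when HNF4 fusion proteins dimerize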
OPRM1 ag: activates human mu opioid receptor in HTR2A counterscreen | shares compounds with HTR2A ag | U2OS OPRM1 beta-arrestin PathHunter, luminescence; DMSO 0%, DAMGO 9.3 µM 100% | activation, % at 9.3 µM | 2,300 compounds, 5.3% hits;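 active = mean activation above the mean of DMSO-only wells plus 3 SD, cut at about 0.5% in these data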
HTR2A ag conf: confirmation of mouse HTR2A serotonin receptor agonists | shares compounds with HTR2A ag | CHO-K1 PathHunter beta-arrestin recruitment, luminescence; DMSO 0%, 30 µM serotonin 100% | activation, % at 7.6 µM | 2,300 compounds, 19% hits | AID 624381;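 active = mean activation across triplicates above the hit threshold derived in the original primary screen, cut at about 15% in these data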
NOD2 RIPK2 conf: NOD2-RIPK2 interaction inhibition confirmed; shares compounds with NOD2 RIPK2 PPI; CHO cells, NOD2-RIPK2 BLA complementation, CCF4 FRET; inhibition, % at 4.98 µM; 1,200 compounds, 70% hits; AID 624370;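 active = mean inhibition across replicates above a set limit taken from the earlier primary screen, cut at about 21% in these data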
BLA counter: counter-screen for NOD2-RIPK2 interaction inhibitors: BLA reporter. shares compounds with NOD2 RIPK2 PPI. CHO BLA reporter, CCF4 FRET ratio, counterscreen. inhibition, % at 4.98 µM. 1,200 compounds, 57% hits. AID 624371;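 active = mean inhibition above the low-control mean inhibition plus three low-control SD, cut at about 11% in these data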
Numbers stand for hits; 0 = inactive; - = no result shown; ! = not active in a repeat. Rows were chosen to be rich in hits. Some 2.4% of all compounds tested hit in one or more screens of this group.

SMILES	TLR4-MyD88 BLA	CRFBP-R2 block	TLR9-MyD88 block	ABHD5 PLIN5 PPI	HTR2A ag	NOD2 RIPK2 PPI	ABHD5 PLIN5 conf	HNF4 split-luc	others
N#Cc1ccc(S(=O)(=O)N2CCCCC2c2cc(C(=O)NCc3ccccc3)no2)cc1 (stereo not given)	-	-	-	0	0	0	-	-
O=C(Nc1nnc([C@@H]2C[C@H](O)[C@@H](CO)O2)s1)Nc1ccccc1Oc1ccccc1	-	-	-	0	0	0	-	-
CC(C)c1ccc(/C=C(\c2nc3ccccc3[nH]2)S(=O)(=O)c2ccccc2)cc1	0	0	0	75	0	0	90	72
O=C1CC(N2CCN(c3ccc(Cl)c(Cl)c3)CC2)C(=O)N1 (stereo not given)	0	0	0	0	19	0	-	-	OPRM1 ag=1.6;HTR2A ag conf=18
CN(C)CCCNC(=O)C[C@H]1C[C@H](C(=O)N2CCCCC2)[C@@]2(C)c3[nH]c4ccc(Cl)cc4c3CCN2C1=O	-	0	0	0	0	0	-	-
O=C(COc1ccccc1)NCc1n[nH]c(=S)n1-c1ccccc1	0	0	0	0	16	0	-	-	OPRM1 ag=0;HTR2A ag conf=0
CCc1nc2ccc(C(=O)N3CCN(c4ccccc4)CC3)cn2c1N(C)CCC(C)C	-	-	-	0	0	0	-	-
COc1ccc(/C=C/C(=O)c2ccc(Cl)s2)cc1O	0	0	0	42	0	0	54	43
CC(C)(C)c1csc(Sc2ccc([N+](=O)[O-])cn2)n1	-	0	0	0	18.0	0	-	-	OPRM1 ag=0.7;HTR2A ag conf=0
Cc1ccc(-c2nc3ccc(C)cn3c2CC2CCCCC2)cc1	-	-	-	0	0	0	-	-
O=C(COC(=O)c1cc(-c2ccc(Cl)s2)nc2ccccc12)NCc1ccco1	0	0	0	38	0	0	59	56
Fc1ccc(NC(=S)SCc2ccc3c(c2)OCO3)cc1F	-	0	0	0	0	0	-	-
Cc1ccccc1C1N=C2Oc3ccccc3C=C2C(=O)N1 (stereo not given)	-	-	-	0	0	0	-	-
CCc1nc2c3cnn(-c4cc(Cl)ccc4C)c3ncn2n1	0	0	0	0	16	0	-	-	OPRM1 ag=0;HTR2A ag conf=0
CCCCNC(=O)C1(C)CCCCN1C(=O)c1c(C)noc1C (stereo not given)	-	-	-	0	0	0	-	-
CCCCNC(=O)C1c2ccccc2OCC(=O)N1CCOC (stereo not given)	-	-	-	0	0	0	-	-
Cc1ccccc1NC(=O)Cc1nc(COC(=O)CCC(=O)c2ccccc2)cs1	-	0	0	0	0	0	-	-
O=C(O)C1CCCCC1C(=O)NCCc1c[nH]c2ccccc12 (stereo not given)	0	0	0	0	38	0	-	-	OPRM1 ag=0;HTR2A ag conf=15
CN(Cc1ccco1)S(=O)(=O)c1nnc(NC(=O)c2ccccc2Cl)s1	-	0	0	30	18	0	46	74	OPRM1 ag=0;HTR2A ag conf=0
COc1ccc(C)c2sc(N(CCCN(C)C)C(=O)c3ccc4c(c3)OCCO4)nc12	-	0	0	23	21	0	0	0	OPRM1 ag=0;HTR2A ag conf=0
CC1=C(C(=O)N(C(C)C)C(C)C)CC(CC(=O)NCc2cccc3ccccc23)C(=O)N1Cc1ccc(C(C)(C)C)cc1 (stereo not given)	-	-	-	0	0	0	-	-
CCOc1cc(/C=C2\COc3ccccc3C2=O)cc(Br)c1OCC(=O)N(C)C	-	0	0	77	0	26	86	94	NOD2 RIPK2 conf=28;BLA counter=0
C[C@H](CO)N1C[C@H](C)[C@@H](CN(C)CC2CC2)Oc2c(NC(=O)Cc3ccccc3)cccc2C1=O	-	0	0	0	16	0	-	-	OPRM1 ag=0;HTR2A ag conf=0
c1ccc(OCCNc2ccn3nc(-c4ccco4)cc3n2)cc1	-	-	-	0	0	0	-	-
O=C(NC1CCCCC1)C(c1ccc(-c2ccccc2)cc1)n1c(=O)c(-c2ccco2)nc2ccccc21 (stereo not given)	-	-	-	79	0	0	71	0
Cc1ccsc1/C=N/NC(=O)CNC(=O)c1cccc([N+](=O)[O-])c1C	0	0	0	25	0	0	0	0
CCOC(=O)[C@]12CCC=C1N(Cc1ccc(Cl)cc1Cl)C(=O)[C@H](CC(=O)NCc1ccc(OC)c(OC)c1)C2	-	-	-	0	0	0	-	-
COc1ccc(C)c2sc(N(CCN(C)C)C(=O)/C=C/c3cccs3)nc12	-	0	0	35	24	0	23	0	OPRM1 ag=1.0;HTR2A ag conf=0
